From PubChem BioAssay
For some assays here: Potency and affinity values are given separately. Activity calls are given as the source filed them. Unless noted, cut-off not given; nearly all actives show IC50 up to about 0.91 µM.

These compounds were tested against Protein kinase 7 (PK7), Plasmodium falciparum 3D7 (PF3D7_0213400) (UniProt Q7YTF7) (assay: inhibition of Plasmodium PK7 catalytic activity – biochemical, TCAMS antimalarial set, Kinase-Glo luminescence (AID 1159587; call rule not given here)). Conditions: recombinant PfPK7, Kinase-Glo ATP depletion luminescence.
Chain of Protein kinase 7 (PK7), Plasmodium falciparum 3D7 (PF3D7_0213400) (Q7YTF7 1-343): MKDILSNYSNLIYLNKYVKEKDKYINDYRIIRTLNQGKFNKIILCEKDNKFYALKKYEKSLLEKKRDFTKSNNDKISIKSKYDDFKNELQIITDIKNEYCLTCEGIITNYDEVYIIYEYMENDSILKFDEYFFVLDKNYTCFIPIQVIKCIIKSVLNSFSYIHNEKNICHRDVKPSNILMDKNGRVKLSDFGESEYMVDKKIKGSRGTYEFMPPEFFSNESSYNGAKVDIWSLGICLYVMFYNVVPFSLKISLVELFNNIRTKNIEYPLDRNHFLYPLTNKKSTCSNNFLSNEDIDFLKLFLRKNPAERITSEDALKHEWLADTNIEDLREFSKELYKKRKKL

outcome, inactive:
O=[N+]([O-])c1cccc(C=NNc2ccnc3cc(F)ccc23)c1
COc1cc(N(Cc2ccc(F)cc2)C(=O)c2ccc(-c3ccccc3)cc2)ccc1OCCN1CCCC1
CCCCNc1c(C(=O)OCC)c(C)nc2c1[nH]c1ccccc12
COc1ccc(/C=C/C(=O)NCCCCCN2CCC(c3c[nH]c4ccccc34)CC2)cc1O
CCc1cc2c(Sc3nnc(N)s3)ncnc2s1
CCCc1cc(=O)oc2cc(OC)c(C(=O)CC(C)C)c(OC)c12
O=C(NOCCOc1ccccc1)c1ccccc1
CC(c1cccc(S(=O)(=O)NCc2cccc(C(F)(F)F)c2)c1)N1CCC(N2CCCCC2)CC1 (stereo not given)
CC1CCN(c2nc(C(=O)NCCc3ccc(Cl)c(Cl)c3)c(C(C)C)s2)CC1
OCCN1CCN(Cc2cccc(-c3ccc(-c4nc5ccc(C(F)(F)F)cc5[nH]4)cc3)c2)CC1
Cc1cnc(-c2ccc(NC(=O)c3coc4ccc(N5C[C@@H](C)N(C)[C@@H](C)C5)cc34)cc2)o1
CN1CCC(NCc2cccc(-c3cccc(S(=O)(=O)NCc4ccccc4)c3)c2)CC1
COc1ccc(CNC2CCN(C)CC2)cc1-c1ccc(S(=O)(=O)NC2CCC2)c(C)c1
CN1CCN(CCCN(Cc2csc(-c3ccc(CNCc4ccccc4)cc3)n2)S(=O)(=O)c2ccccc2Cl)CC1
Cc1ccc(-c2cccc3c(NC(=O)Nc4ccc5nccc(N6CCN(C)CC6)c5c4)cccc23)cn1
CCCCCCCCOc1c(OCC)cc(Cc2cnc(N)nc2N)cc1OCC
C=CCN1C(=O)C(C(C)=O)=C(O)C1c1ccccc1 (stereo not given)
O=[N+]([O-])c1cccc(CNCC2CCN(Cc3ccc4ccccc4c3)CC2)c1
COc1ccc2nccc([C@@H](O)CN3CCC(NC(=O)c4[nH]c5ccccc5c4-c4ccccc4)CC3)c2c1
OC(CNc1cccc(Cl)c1)Cn1c2ccc(Cl)cc2c2cc(Cl)ccc21 (stereo not given)
Cc1cc(N[C@@H](Cc2ccccc2)C(=O)Nc2ccccc2)nc(NCCc2cccnc2)n1
Cc1cccc2[nH]c(-c3cccc(-c4cccc(NC(=O)c5ccoc5)c4)c3)nc12
CC(C)CCN1CCC(Oc2ccc(NC(=O)c3ccc(F)cc3)cc2Cl)CC1
Cc1cccc2[nH]c(-c3cccc(-c4cccc(CNCc5cnn(-c6ccccc6)n5)c4)c3)nc12
CC1(CCc2ccccc2)N=C(Nc2ccc(Cl)cc2)N=C(N)C1c1ccc(Cl)c(Cl)c1 (stereo not given)
Cc1[nH]c(C)c(-c2ccc(OCc3cc(C(F)(F)F)cc(C(F)(F)F)c3)nc2)c(=O)c1Br
O=C1C([N+](=O)[O-])=C(O)c2cccc(F)c21
Oc1ccc(Cl)cc1Nc1nc(C(F)(F)F)nc2ccccc12
Cc1ccc2nc(C)n(C3CCN(C(=O)C4(c5ccccc5)CC4)CC3)c2c1
CCCCCc1ccc(N2C(N)=NC(N)=NC2(C)C)cc1
O=S(=O)(c1ccc(Cl)cc1Cl)N1CCCCC(c2ccc(C(F)(F)F)cc2)=N1
O=C(NCc1ccccc1)c1ncn(CCCN2CCC(N3CCCC3)CC2)c1-c1ccc(Cl)c(Cl)c1
CC[C@H]1CN2CCc3cc(OC)c(OC)cc3[C@@H]2C[C@@H]1CC1=NCCc2c1[nH]c1ccc(OCc3ccccc3)cc21
CCNc1cc(CCCC(=O)OCC)nc(Nc2ccc(C)cc2)n1
CN1CCC(NCc2cccc(-c3ccc(S(=O)(=O)NCCc4ccccn4)cc3)c2)CC1
Clc1ccc(Sc2cncnc2N2CCOCC2)cc1
Cc1cc2ccc(-c3cccc(CN)c3)cc2nc1N
CC(=O)N1CCN(c2ccc(NC(=O)c3oc(-c4ccccc4)nc3C(F)(F)F)cn2)CC1
COc1cc(Nc2nccc(N3CCC(NS(=O)(=O)c4ccc(NC(C)=O)cc4)CC3)n2)cc(OC)c1OC
CCNc1cc(-c2cccc(OC)c2)nc(Nc2ccc(F)cc2)n1

The compounds below were run against Calcium-dependent protein kinase 4 (Plasmodium falciparum (isolate 3D7)) (UniProt Q8IBS5) (assay: PfCDPK4 kinase inhibitors, biochemical, TCAMS library (AID 1159588)). Conditions: recombinant PfCDPK4, Kinase-Glo ATP depletion luminescence.
Chain of Calcium-dependent protein kinase 4 (Plasmodium falciparum (isolate 3D7)) (Q8IBS5 whole entry, looked up): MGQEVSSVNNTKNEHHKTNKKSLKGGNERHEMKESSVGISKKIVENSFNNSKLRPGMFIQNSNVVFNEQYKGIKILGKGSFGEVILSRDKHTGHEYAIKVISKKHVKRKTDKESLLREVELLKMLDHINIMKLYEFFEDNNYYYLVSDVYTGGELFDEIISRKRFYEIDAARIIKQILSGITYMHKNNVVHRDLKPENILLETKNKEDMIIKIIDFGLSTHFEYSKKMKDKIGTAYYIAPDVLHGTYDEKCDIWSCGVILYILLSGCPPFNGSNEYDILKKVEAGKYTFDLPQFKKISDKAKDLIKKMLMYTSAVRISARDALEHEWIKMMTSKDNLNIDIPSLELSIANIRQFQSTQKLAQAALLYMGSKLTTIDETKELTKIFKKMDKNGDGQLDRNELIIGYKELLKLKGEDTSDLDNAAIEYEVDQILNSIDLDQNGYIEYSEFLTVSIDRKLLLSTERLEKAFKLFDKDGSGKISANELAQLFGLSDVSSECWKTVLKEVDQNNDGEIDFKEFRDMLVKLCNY

outcome, inactive:
O=[N+]([O-])c1cccc(C=NNc2ccnc3cc(F)ccc23)c1
COc1cc(N(Cc2ccc(F)cc2)C(=O)c2ccc(-c3ccccc3)cc2)ccc1OCCN1CCCC1
CCCCNc1c(C(=O)OCC)c(C)nc2c1[nH]c1ccccc12
COc1ccc(/C=C/C(=O)NCCCCCN2CCC(c3c[nH]c4ccccc34)CC2)cc1O
CCc1cc2c(Sc3nnc(N)s3)ncnc2s1
CCCc1cc(=O)oc2cc(OC)c(C(=O)CC(C)C)c(OC)c12
O=C(NOCCOc1ccccc1)c1ccccc1
CC(c1cccc(S(=O)(=O)NCc2cccc(C(F)(F)F)c2)c1)N1CCC(N2CCCCC2)CC1 (stereo not given)
CC1CCN(c2nc(C(=O)NCCc3ccc(Cl)c(Cl)c3)c(C(C)C)s2)CC1
OCCN1CCN(Cc2cccc(-c3ccc(-c4nc5ccc(C(F)(F)F)cc5[nH]4)cc3)c2)CC1
Cc1cnc(-c2ccc(NC(=O)c3coc4ccc(N5C[C@@H](C)N(C)[C@@H](C)C5)cc34)cc2)o1
CN1CCC(NCc2cccc(-c3cccc(S(=O)(=O)NCc4ccccc4)c3)c2)CC1
COc1ccc(CNC2CCN(C)CC2)cc1-c1ccc(S(=O)(=O)NC2CCC2)c(C)c1
CN1CCN(CCCN(Cc2csc(-c3ccc(CNCc4ccccc4)cc3)n2)S(=O)(=O)c2ccccc2Cl)CC1
Cc1ccc(-c2cccc3c(NC(=O)Nc4ccc5nccc(N6CCN(C)CC6)c5c4)cccc23)cn1
CCCCCCCCOc1c(OCC)cc(Cc2cnc(N)nc2N)cc1OCC
C=CCN1C(=O)C(C(C)=O)=C(O)C1c1ccccc1 (stereo not given)
O=[N+]([O-])c1cccc(CNCC2CCN(Cc3ccc4ccccc4c3)CC2)c1
COc1ccc2nccc([C@@H](O)CN3CCC(NC(=O)c4[nH]c5ccccc5c4-c4ccccc4)CC3)c2c1
OC(CNc1cccc(Cl)c1)Cn1c2ccc(Cl)cc2c2cc(Cl)ccc21 (stereo not given)
Cc1cc(N[C@@H](Cc2ccccc2)C(=O)Nc2ccccc2)nc(NCCc2cccnc2)n1
Cc1cccc2[nH]c(-c3cccc(-c4cccc(NC(=O)c5ccoc5)c4)c3)nc12
CC(C)CCN1CCC(Oc2ccc(NC(=O)c3ccc(F)cc3)cc2Cl)CC1
Cc1cccc2[nH]c(-c3cccc(-c4cccc(CNCc5cnn(-c6ccccc6)n5)c4)c3)nc12
CC1(CCc2ccccc2)N=C(Nc2ccc(Cl)cc2)N=C(N)C1c1ccc(Cl)c(Cl)c1 (stereo not given)
Cc1[nH]c(C)c(-c2ccc(OCc3cc(C(F)(F)F)cc(C(F)(F)F)c3)nc2)c(=O)c1Br
O=C1C([N+](=O)[O-])=C(O)c2cccc(F)c21
Oc1ccc(Cl)cc1Nc1nc(C(F)(F)F)nc2ccccc12
Cc1ccc2nc(C)n(C3CCN(C(=O)C4(c5ccccc5)CC4)CC3)c2c1
CCCCCc1ccc(N2C(N)=NC(N)=NC2(C)C)cc1
O=S(=O)(c1ccc(Cl)cc1Cl)N1CCCCC(c2ccc(C(F)(F)F)cc2)=N1
O=C(NCc1ccccc1)c1ncn(CCCN2CCC(N3CCCC3)CC2)c1-c1ccc(Cl)c(Cl)c1
CC[C@H]1CN2CCc3cc(OC)c(OC)cc3[C@@H]2C[C@@H]1CC1=NCCc2c1[nH]c1ccc(OCc3ccccc3)cc21
CCNc1cc(CCCC(=O)OCC)nc(Nc2ccc(C)cc2)n1
CN1CCC(NCc2cccc(-c3ccc(S(=O)(=O)NCCc4ccccn4)cc3)c2)CC1
Clc1ccc(Sc2cncnc2N2CCOCC2)cc1
Cc1cc2ccc(-c3cccc(CN)c3)cc2nc1N
CC(=O)N1CCN(c2ccc(NC(=O)c3oc(-c4ccccc4)nc3C(F)(F)F)cn2)CC1
COc1cc(Nc2nccc(N3CCC(NS(=O)(=O)c4ccc(NC(C)=O)cc4)CC3)n2)cc(OC)c1OC
CCNc1cc(-c2cccc(OC)c2)nc(Nc2ccc(F)cc2)n1
